Source: PubChem BioAssay (Broad Institute)
Only a selection was taken, and hits are over-represented in it overall.
miR-122 inh: activators of miR-122 sensor in Huh7 cells; activation, % at 12.5 µM; 340,000 compounds, 0.14% hits; Huh7 psiCHECK-miR122 Renilla luciferase sensor, 48 h;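 active means mean activation of 30% or more, with every replicate also reaching 30%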;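 further: 0% = median of neutral control wells and 100% = median of positive control wells; higher luciferase signal means stronger suppression of miR-122 activity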
Numbers without * were called inactive.

SMILES	miR-122 inh
Cc1ccc(C)c(S(=O)(=O)NCCCc2ccccc2)c1	-93
CCCCN1C=C(C(=O)OC)C(c2ccccc2C(F)(F)F)C(C(=O)OC)=C1	31*
COc1ccc(CN(C)C[C@@H]2Oc3ccc(NC(=O)C4CCCCC4)cc3CC(=O)N([C@@H](C)CO)C[C@H]2C)cc1	1
COC(=O)C[C@H]1CC[C@@H]2[C@@H](COc3ccc(NC(=O)c4cscn4)cc3C(=O)N2C)O1	45*
CCCN(C)C[C@@H]1Oc2ncc(-c3cccc(C(F)(F)F)c3)cc2C(=O)N([C@H](C)CO)C[C@@H]1C	10
Cc1ccccc1OCC(O)CNC1CCC(NCC(O)COc2ccccc2C)CC1 (stereo not drawn)	31*
COc1ccc(CN(C)C[C@H]2Oc3c(NC(=O)NC4CCCCC4)cccc3C(=O)N([C@H](C)CO)C[C@@H]2C)cc1	-255
CO[C@@H]1CN(C)C(=O)c2cc(NC(=O)Nc3ccccc3)ccc2OC[C@H](C)NC[C@H]1C	-2
C[C@@H]1CN([C@H](C)CO)S(=O)(=O)c2ccc(-c3ccncc3)cc2O[C@H]1CN(C)Cc1ccccn1	-3
C[C@H]1CN([C@@H](C)CO)C(=O)c2cc(C#CCN(C)C)cnc2O[C@@H]1CN(C)C(=O)Cc1ccncc1	2
C[C@H](CO)N1C[C@H](C)[C@H](CN(C)S(C)(=O)=O)Oc2cc(-c3ccccc3F)ccc2S1(=O)=O	7
COc1cccc(C#Cc2ccc3c(c2)O[C@@H](CN(C)S(=O)(=O)c2ccccc2F)[C@@H](C)CN([C@@H](C)CO)S3(=O)=O)c1	1
COc1ccc(C#Cc2ccc([C@@H]3[C@@H](CO)N4CCCCN(C(=O)Nc5ccccc5)C[C@H]34)cc2)cc1	34*
CCc1c(C(=O)NCc2ccccc2Cl)[nH]c(C)c1C(C)=O	-118
C[C@@H]1CN([C@@H](C)CO)C(=O)c2cc(-c3ccncc3)cnc2O[C@@H]1CN(C)C(=O)c1ccccc1F	1
C[C@@H]1CN([C@H](C)CO)S(=O)(=O)c2ccc(C#Cc3ccccn3)cc2O[C@H]1CN(C)Cc1ccc(F)cc1	-1
CC(=O)N1[C@H](CNC(=O)C2CC2)[C@H](c2ccc(-c3ccccc3)cc2)[C@@H]1CO	-150
C[C@@H]1CN([C@@H](C)CO)C(=O)Cc2cc(NC(=O)Nc3ccc(C(F)(F)F)cc3)ccc2O[C@@H]1CN(C)C(=O)Nc1cccc2ccccc12	-265
CCCC(=O)Nc1ccc2c(c1)OC[C@@H](C)N(C)C[C@@H](C)[C@@H](OC)CN(C)C2=O	0
CCS(=O)(=O)Nc1ccc2c(c1)C(=O)N(C)C[C@@H](OC)[C@@H](C)CN[C@@H](C)CO2	0
C[C@@H]1CN([C@@H](C)CO)S(=O)(=O)c2ccc(-c3cncnc3)cc2O[C@H]1CN(C)C(=O)Cc1cccnc1	-1
C[C@H](CO)N1C[C@H](C)[C@@H](CN(C)C(=O)CC2CC2)Oc2ncc(C#CCC3CCCC3)cc2C1=O	1
CCOC(=O)c1ccc(NC(=O)c2ccc(CN3CCOCC3)cc2)cc1	38*
CC(C)c1ccc(NC(=O)C[C@H]2CC[C@H]3[C@@H](COc4ccc(NC(=O)Nc5ccc(F)c(F)c5)cc4C(=O)N3C)O2)cc1	45*
C[C@H](O)C#Cc1ccc2c(c1)O[C@@H](CN(C)Cc1cncnc1)[C@@H](C)CN([C@@H](C)CO)S2(=O)=O	10
SMILES	miR-122 inh
C[C@@H]1CN([C@H](C)CO)C(=O)c2cc(-c3cccc(F)c3)cnc2O[C@H]1CN(C)C(=O)c1ccccn1	4
CCC(=O)Nc1ccc2c(c1)OC[C@H](C)N(C(=O)c1ccccc1F)C[C@H](C)[C@H](OC)CN(C)C2=O	-1
C[C@H](CO)N1C[C@H](C)[C@H](CN(C)Cc2cccnc2)Oc2cc(-c3ccccc3)ccc2S1(=O)=O	-1
C[C@@H]1CN([C@@H](C)CO)S(=O)(=O)c2ccc(-c3cncnc3)cc2O[C@H]1CN(C)C(=O)Cc1ccncc1	3
COc1cccc(C#Cc2ccc3c(c2)O[C@H](CN(C)C(=O)CN2CCOCC2)[C@@H](C)CN([C@@H](C)CO)S3(=O)=O)c1	-18
C[C@H](CO)N1C[C@H](C)[C@@H](CN(C)Cc2ccncc2)Oc2ccc(NC(=O)Nc3cccc4ccccc34)cc2CC1=O	-98
C[C@H](CO)N1C[C@H](C)[C@H](CN(C)C(=O)c2cccnc2)Oc2ncc(/C=C/c3ccccc3)cc2C1=O	-6
CCCNC(=O)N1C[C@H](C)[C@H](OC)CN(C)C(=O)c2cc(NS(=O)(=O)CC)ccc2OC[C@@H]1C	-24
Cc1ccc(S(=O)(=O)NCCN2CCOCC2)c(C)c1C	-92
CC(=O)Nc1ccc2c(c1)C(=O)N(C)[C@H]1CC[C@H](CC(=O)NC3CCCCC3)O[C@@H]1CO2	63*
Cc1cc(C(=O)Nc2cccc3c2O[C@@H](CN(C)CC2CCCCC2)[C@@H](C)CN([C@H](C)CO)C3=O)n(C)n1	-97
C[C@H]1CN([C@@H](C)CO)C(=O)c2cc(C#CC3(O)CCCC3)cnc2O[C@@H]1CN(C)S(C)(=O)=O	2
C[C@@H]1CN([C@H](C)CO)C(=O)c2cc(C#CC3(O)CCCC3)cnc2O[C@@H]1CN(C)Cc1cncnc1	2
C[C@H]1CN([C@@H](C)CO)C(=O)c2cc(-c3ccc(F)cc3)cnc2O[C@H]1CN(C)C(=O)c1ccccn1	-6
C[C@@H]1CN([C@H](C)CO)S(=O)(=O)c2ccc(Br)cc2O[C@@H]1CN(C)S(C)(=O)=O	-3
Cc1noc(C)c1S(=O)(=O)N(C)C[C@@H]1Oc2c(NC(=O)C3CCCCC3)cccc2C(=O)N([C@H](C)CO)C[C@@H]1C	-197
CN1C(=O)c2cc(NC(=O)c3cccc(F)c3)ccc2OC[C@@H]2O[C@@H](CC(=O)NC3CCC3)CC[C@H]21	70*
CO[C@@H]1CN(C)C(=O)c2cc(NC(C)=O)ccc2OC[C@@H](C)N(C(=O)c2ccccc2)C[C@H]1C	3
Cc1ccc(S(=O)(=O)N(C)C[C@H]2Oc3cc(C#CC4CCCC4)ccc3S(=O)(=O)N([C@@H](C)CO)C[C@@H]2C)cc1	-62
CCC(=O)Nc1ccc2c(c1)OC[C@@H](C)N(C(=O)c1ccccc1F)C[C@H](C)[C@@H](OC)CN(C)C2=O	-3
CCN(C[C@H]1[C@H](c2ccccc2)[C@@H](CO)N1C(=O)C1CC1)C(=O)NC1CCCC1	36*
C[C@H]1CN([C@@H](C)CO)C(=O)c2cccc(NS(=O)(=O)c3cccs3)c2O[C@@H]1CN(C)Cc1ccc(C(F)(F)F)cc1	-119
OCc1ccc(-c2nn(Cc3ccccc3)c3ccccc23)o1	54*
C[C@@H]1CN([C@@H](C)CO)C(=O)c2cc(Br)cnc2O[C@@H]1CN(C)CC1CCOCC1	6
C[C@@H]1CN([C@@H](C)CO)C(=O)c2cc(-c3ccc(C(=O)N(C)C)cc3)cnc2O[C@@H]1CN(C)C(=O)c1cccnc1	-3
C[C@@H]1CN([C@H](C)CO)C(=O)c2cc(-c3cccc(F)c3)cnc2O[C@H]1CN(C)C(=O)c1cccc(F)c1	0
CCCC#Cc1cnc2c(c1)C(=O)N([C@@H](C)CO)C[C@@H](C)[C@H](CN(C)C(=O)C1CC1)O2	0
CO[C@H]1CN(C)C(=O)c2ccc(NC(=O)c3ccccc3)cc2OC[C@@H](C)N(C)C[C@H]1C	-3
COc1ccccc1-c1ccc2c(c1)O[C@H](CN(C)C(=O)c1ccncc1)[C@H](C)CN([C@H](C)CO)S2(=O)=O	-46
CC(C)CC#Cc1cnc2c(c1)C(=O)N([C@H](C)CO)C[C@H](C)[C@H](CN(C)S(=O)(=O)c1ccccc1)O2	10
